LmPK inh – inhibitors of Leishmania mexicana pyruvate kinase. Q27686. purified LmPK, Kinase-Glo ATP luminescence, 1 h. Potency, µM (highest dose often 57.5 µM), for the others: top-dose activity change, negative = inhibition, most hits filed as inhibitors. 290,000 compounds, 0.37% hits. AID 1721; note: potency is the fitted concentration of half-maximal effect; % is set by controls: 0 for no effect and ±100 for the full control effect
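Purified LmPK (0.1 nM) converted ADP (0.1 mM) to ATP with PEP (0.5 mM) in imidazole buffer pH 7.2 with KCl and MgCl2, 1 h at room temperature. ATP was read by Kinase-Glo luminescence; data normalized to uninhibited and no-enzyme controls.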
CHX counter – counter-screen hit for Shiga toxin inhibitors, cycloheximide | AID 2314 | 300,000 compounds, 12% hits | max response, % | cell reporter, cycloheximide protein synthesis inhibition counterscreen; in the data active = max response mostly above about 13%, no sharp cut-off; inactive = mostly below about 14%; note: read at 38.3 µM for the half of the compounds with a filed dose; 0% is about no effect
RE007 growth inh – less growth of the S. pombe RE007 Vpr strain. S. pombe RE007 Vpr strain, BacTiter-Glo ATP luminescence, 24 h. Potency, µM (series often up to 92.2 µM), without a hit: at the top dose activity change, negative = less growth, usual class: inhibitors. 360,000 compounds, 0.21% hits. AID 651644; active = well fitted falling curve with a large enough effect; inconclusive = small, poorly fitted or top-dose-only effect; inactive = no such curve, though single readings can be large or run the other way; note: potency is the fitted concentration of half-maximal effect; % is set by controls: 0 for no effect and ±100 for the full control effect; nearly all actives have a fitted effect of over 50% in size
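Fission yeast RE007 carrying one integrated HIV-1 vpr copy, seeded at OD 0.01 in PMG+AL medium with 23 nL pinned compound. Grown 24 h at 30 degrees; viability read by BacTiter-Glo luminescence after 5 min.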
TbPYK inhibitor – T. brucei pyruvate kinase inhibition. Q57TT1. TbPYK enzyme, Kinase-Glo Plus ATP luminescence, 45 min. Potency, µM (top dose mostly 76.8 µM), without a hit: at the highest dose activity, negative = inhibition, hits mostly inhibitors. 410,000 compounds, 0.12% hits. AID 624173; note: potency is the fitted concentration of half-maximal effect; % is set by controls: 0 for no effect and ±100 for the full control effect; nearly all actives have a fitted effect of over 50% in size
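Enzyme and substrate buffer are dispensed first and compound is pin-transferred. ADP at 130 uM final then starts the reaction, which runs 45 min at room temperature. Detection reagent is added for 10 min before luminescence is imaged.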
Giardia FBPA inh – Giardia lamblia aldolase inhibition. Potency, µM (top dose mostly 59.6 µM), for inactives: top-dose activity, negative = inhibition, actives largely listed as inhibitors. purified Giardia FBPA. 290,000 compounds, 0.71% hits. AID 2451; note: potency is the fitted concentration of half-maximal effect; % is set by controls: 0 for no effect and ±100 for the full control effect; nearly all actives have a fitted effect of over 55% in size
Target sequence (A8B2U2 whole entry, looked up): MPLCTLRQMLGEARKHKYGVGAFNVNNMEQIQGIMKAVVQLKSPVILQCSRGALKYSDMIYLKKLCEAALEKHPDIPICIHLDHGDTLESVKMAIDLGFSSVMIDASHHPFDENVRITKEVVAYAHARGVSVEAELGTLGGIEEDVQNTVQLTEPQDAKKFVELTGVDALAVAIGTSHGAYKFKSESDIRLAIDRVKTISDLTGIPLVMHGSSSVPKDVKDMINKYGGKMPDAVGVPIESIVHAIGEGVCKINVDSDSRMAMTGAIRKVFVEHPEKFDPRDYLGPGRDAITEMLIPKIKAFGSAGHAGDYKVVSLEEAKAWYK
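Giardia FBPA (40 nM reagent) was preincubated 10 min at RT with compound (up to 57.5 uM final), then substrate plus GAPDH/TPI/NAD/arsenate coupling system with diaphorase/resazurin was added; resorufin fluorescence (525/598 nm) was read after 20 min.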
Shiga toxin inh – blocks Shiga toxin action in Vero cells. Vero cells, Shiga toxin protein synthesis inhibition reporter. inhibition, % at 38.7 µM. 290,000 compounds, 9.2% hits. AID 2315; in the data active = inhibition mostly above about 28%, no sharp cut-off; inactive = mostly below about 43%; note: 0% is about no effect
* marks the source's active call; other numbers are inactive results; ? = inconclusive; . = not tested or not shown; + = active, no number. This excerpt belongs to a sample that is enriched for hits. Unless noted, calls come from the whole dose curve; as a rule, active = well fitted curve in the direction sought with a large enough effect; inconclusive = small, poorly fitted or top-dose-only effect, or another doubt; inactive = no such curve, though single readings can be large; an effect the other way counts as inactive or inconclusive.

SMILES	LmPK inh	CHX counter	RE007 growth inh	TbPYK inhibitor	Giardia FBPA inh	Shiga toxin inh
O=[N+]([O-])c1ccccc1N/N=C1\CC2CC=CC12 (configuration not stated)	-7%	31*	-1%	5%	-1%	108*
CC1CCCN(c2nc(-c3cccnc3)nc3scc(-c4ccccc4)c23)C1 (configuration not stated)	-1%	21*	10%	6%	10%	51*
Cc1ccc(N2C(=O)[C@@H]3[C@H](C2=O)[C@H]2C=CC=NN2[C@@H]3C(=O)Nc2ccccc2)cc1	-2%	16*	-12%	-6%	?	15
CN(CCC#N)C(=O)COC(=O)c1ccccc1C(=O)c1ccc(Cl)c([N+](=O)[O-])c1	0%	15	3%	-2%	-2%	-3
CN(C(=O)c1ccc(Br)o1)C1CCS(=O)(=O)C1 (configuration not stated)	-1%	-3	-4%	2%	1%	-2
COCc1nc(-c2ccc(-c3ccc(OC)cc3)nc2OC)no1	0%	47*	-4%	1%	4%	+
CCn1c(=O)c(C(=O)Nc2ccc(C)cc2)c(O)c2ccccc21	1%	9	2%	1%	6%	43
CCc1nc(SCc2ccccc2C)n[nH]1	-3%	21*	-10%	2%	?	44
CSc1ccccc1OCc1cc(C(=O)NC2CCc3ccccc32)no1 (configuration not stated)	0%	9	0%	-20%	-6%	9
Cc1ccc(NC(=O)COc2ccc3c(c2)OCO3)c(Cl)c1	.	.	-7%	-3%	.	.
COc1ccc(CN2C[C@H](Cc3ccccc3)[C@@H](CC(=O)Nc3ccccc3)C2=O)cc1	-4%	1	-6%	3%	1%	3
CC1=C(C(=O)Nc2ccccn2)C(c2ccc(Br)cc2)NC(=S)N1 (configuration not stated)	0%	37*	-4%	-10%	3%	50*
Cc1cc(Cl)ccc1OCC(=O)Nc1c(Cl)ccc2nsnc12	.	.	.	0%	.	.
O=C(C1CCCN(C2CC(=O)N(c3ccc(F)cc3)C2=O)C1)N1CCCC1 (configuration not stated)	4%	-1	45µM*	-1%	.	-11
c1ccc(Oc2cc(-c3ccccc3)ncn2)cc1	-6%	59*	?	-19%	6%	127*
COc1ccc(Nc2nc(NCCO)nc(OC)n2)cc1	-1%	2	-1%	-7%	0%	9
COc1ccc2oc(=Nc3cccc(F)c3)c(C(N)=O)cc2c1	0%	34*	-4%	-6%	1%	73*
CC(=C/c1ccco1)/C=N/NC(=O)CSc1nnc(SCc2ccc(C)cc2)s1	1%	45*	-3%	-6%	-26%	33*
CCOCCOC(=O)c1[nH]c2c(c1C)C(=O)CC(c1ccc(N(C)C)cc1)C2 (configuration not stated)	-1%	7	13%	0%	-17%	18
CCOC(=O)c1cccnc1SCC(=O)Nc1ccc(C)cc1C	.	.	.	-5%	.	.
COc1ccc(NC(=O)c2csc3c2CCCCC3)c(OC)c1	-3%	16*	30%	-8%	-13%	44
CC(=O)Nc1ccc2nc(NC(=O)COc3ccccc3C)sc2c1	14%	50*	1%	-1%	3%	35
O=S(=O)(Nc1ncccn1)c1ccccc1	3%	0	-10%	-22%	?	-7
COC(=O)N/N=C/c1ccc(-c2ccc(C)c(Cl)c2)o1	0%	16*	2%	5%	2%	38
Cc1ccc(Nc2nc(N)nc(-c3oc4ccccc4c3C)n2)cc1	1%	23*	-17%	-3%	0%	46*
CCN(CC)S(=O)(=O)c1cc(C(=O)Nc2cc(C)[nH]n2)ccc1Cl	-1%	67*	-8%	3%	12%	117*
COc1ccccc1CN1CCN(Cc2nc(-c3cccs3)no2)CC1	7%	50*	-13%	-14%	2%	85*
CCOc1ccc(-c2nnc(SCC(=O)NCc3ccccc3)nc2-c2ccc(OCC)c(OC)c2)cc1OC	.	.	.	-2%	.	.

Source: PubChem
